This is a sample that favours compounds with a hit; in the whole collection about 1.2% have one here.
PGK inhibitor – qHTS Assay to Find Inhibitors of Phosphoglycerate Kinase. PGK/GAPDH coupled, Kinase-Glo luminescence, 60 min. Potency, µM (titrated, usually from 57.5 µM), inactives show at the top dose activity change, negative = inhibition, hits mostly inhibitors. 380,000 tested, 0.043% active; note: potency is the fitted concentration of half-maximal effect; nearly all actives have a fitted effect of over 60% in size
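Recombinant glycosomal PGK reaction used 1,3-bisphosphoglycerate generated in-well by GAPDH (100nM final) in 100mM TEA pH 7.6, 5mM MgCl2, 0.01% Tween-20. After 60 minutes at room temperature, ATP was read by Kinase-Glo Plus luminescence end-point.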
Pin1 inhibitor – qHTS Assay to Find Inhibitors of Pin1; Pin1 FP peptide displacement, HiFluor488, 10 min; Potency, µM (highest dose often 115 µM), for the others: top-dose activity, negative = inhibition, actives largely listed as inhibitors; 390,000 tested, 0.009% active; AID 504891, 2011; active = well fitted inhibition curve with a large enough effect in the polarisation, with a control signal flat, not every such curve was filed as active; inconclusive = small, poorly fitted or top-dose-only effect, or effect the other way, or a change in a side signal; inactive = no such curve, though single readings can be large or run the other way; the % refers to the polarisation; note: potency is the fitted concentration of half-maximal effect
Target sequence (Q13526 whole entry, looked up): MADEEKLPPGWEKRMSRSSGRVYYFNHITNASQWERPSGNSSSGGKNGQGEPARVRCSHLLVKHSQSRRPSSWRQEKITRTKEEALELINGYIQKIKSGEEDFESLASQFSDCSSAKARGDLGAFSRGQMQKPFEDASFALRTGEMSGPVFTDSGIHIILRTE
RGS4 inh – Inhibitors of Regulator of G Protein Signaling (RGS) 4: qHTS; Regulator of G-protein signaling 4 (Homo sapiens), P49798; Transcreener GDP fluorescence polarization, RGS4-accelerated GTP hydrolysis; Potency, µM (top dose mostly 114 µM), inactives show at the top dose activity change, negative = inhibition, hits mostly inhibitors; 390,000 tested, 0.039% active; note: potency is the fitted concentration of half-maximal effect; nearly all actives have a fitted effect of over 75% in size
Target sequence (P49798 whole entry, looked up): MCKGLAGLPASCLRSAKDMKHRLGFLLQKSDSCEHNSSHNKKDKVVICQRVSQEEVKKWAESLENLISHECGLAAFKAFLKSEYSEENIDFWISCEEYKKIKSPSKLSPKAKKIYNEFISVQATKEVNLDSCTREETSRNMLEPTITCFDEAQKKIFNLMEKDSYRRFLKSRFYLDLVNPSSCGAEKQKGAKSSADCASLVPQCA
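MLSMR compounds (23 nl, pin-transferred) preincubated 10 min at room temperature with a 500nM (2x) first reagent, then RGS4 at 900nM (2x) plus Transcreener GDP mix added; fluorescence polarization (620/688 nm) read before and after 90 min at 30 °C.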
KCNH2 3.1 inh – qHTS for Inhibitors of KCHN2 3.1: Mutant qHTS; Potassium voltage-gated channel subfamily H member 2, brain isoform KCNH2 3.1 (human); activity change, % (tested at about 1.8 µM); U2OS KCNH2 3.1, thallium flux FluxOr; hits give low values; 340,000 tested, 0.95% active;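 active = maximum activity change below -70%; inconclusive = maximum activity change from -70% to -50%; inactive = maximum activity change above -50%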;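 note: thallium influx rate constant from kinetic fluorescence after stimulation buffer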
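Normalized rate constant (relative to positive and negative DMSO controls) derived from a 2 min kinetic fluorescence read after stimulation; U2OS cells expressing the 3.1 isoform via virus at 1.77 x 10^8 /mL.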
KCNH2 WT inh – qHTS for Inhibitors of KCHN2 3.1: Wildtype qHTS. 340,000 tested, 0.37% active. activity change, % at 1.84 µM. AID 720551, 2013. U2OS, BacMam KCNH2, thallium flux FluxOr; hits give low values;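 active = maximum activity change below -70%; inconclusive = maximum activity change between -70% and -50%; inactive = maximum activity change above -50%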
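U2OS cells transduced with wild-type KCNH2 virus are loaded with FluxOr dye for 45 min, and thallium flux is measured in kinetic reads before and after stimulation buffer. Rate constants are normalized to DMSO controls.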
GCN5L2 inh – qHTS Assay for Inhibitors of GCN5L2 | GCN5L2 HAT assay, ThioGlo1 CoA-SH fluorescence | 390,000 tested, 0.21% active | Potency, µM (top dose mostly 58.9 µM), inactives show at the highest dose activity change, negative = inhibition, hits mostly inhibitors | Histone acetyltransferase KAT2A (Homo sapiens), Q92830; note: potency is the fitted concentration of half-maximal effect
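qHTS, 1536-well. 20nM enzyme, pH 7.5 HEPES/EDTA/Tween-20 buffer; 15 min compound preinc., RT. Start: 75uM H3(1-25), 70uM AcCoA, 50uM ThioGlo1. Read Ex340/Em540 at t=0 (autofluorescence flag) and t=20 min.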
The depositor's hits bear a star; [ ] = remark or other dose. Unless noted, calls come from the whole dose curve; as a rule, active = well fitted curve in the direction sought with a large enough effect; inconclusive = small, poorly fitted or top-dose-only effect, or another doubt; inactive = no such curve, though single readings can be large; an effect the other way counts as inactive or inconclusive. % is set by controls: 0 for no effect and ±100 for the full control effect.

How did CCOc1ccc(CSC2=NCCN2)cc1[N+](=O)[O-] do in these assays?
PGK inhibitor: 2%; Pin1 inhibitor: -3%; RGS4 inh: 19%; KCNH2 3.1 inh: -91*; KCNH2 WT inh: 8; GCN5L2 inh: 1%

What do the screens show for `COc1cc(C(=O)NC2CCN(Cc3ccccc3)CC2)cc(Cl)c1OC`?
Pin1 inhibitor: -1%; RGS4 inh: -13%; KCNH2 3.1 inh: -90*; KCNH2 WT inh: 17; GCN5L2 inh: -2%

How did Cc1cccc(N(C)S(=O)(=O)c2ccc3[nH]cc(C(=O)N4CCOCC4)c(=O)c3c2)c1 do in these assays?
PGK inhibitor: -9%; Pin1 inhibitor: 3%; RGS4 inh: 5%; KCNH2 3.1 inh: -16; KCNH2 WT inh: -8; GCN5L2 inh: -9%

What do the screens show for `Cn1sc(=O)n(Cc2ccccc2)c1=O`?
GCN5L2 inh: 20µM*

Results for CCOc1ccc(OCCCCN2CCCC2)cc1 ?
PGK inhibitor: -7%; Pin1 inhibitor: 7%; RGS4 inh: 23%; KCNH2 3.1 inh: 8; KCNH2 WT inh: -4; GCN5L2 inh: -9%

What do the screens show for `CN(C)CCN(Cc1ccccc1)S(=O)(=O)c1ccc(-c2cc(C(F)(F)F)on2)s1`?
PGK inhibitor: inactive; Pin1 inhibitor: 1%; RGS4 inh: -5%; GCN5L2 inh: 0%

Results for CCCNC(=O)c1ccc(N2CCC3(CC2)CC(c2ccccc2)=NO3)c(NC(=O)Cc2ccc(F)cc2)c1 ?
PGK inhibitor: -3%; Pin1 inhibitor: 6%; RGS4 inh: -11%; KCNH2 3.1 inh: -77*; KCNH2 WT inh: inconclusive; GCN5L2 inh: 0%

Results for COC(=O)Cn1ccc(-c2ccc(Cl)cc2)c(C#N)c1=O ?
PGK inhibitor: 6%; Pin1 inhibitor: 3%; RGS4 inh: 25%; KCNH2 3.1 inh: -114*; KCNH2 WT inh: -1; GCN5L2 inh: -4%

Results for CCCCNC(=O)c1[nH]c2ccccc2c1Sc1ccc(C)cc1 ?
PGK inhibitor: -1%; Pin1 inhibitor: -1%; RGS4 inh: -3%; GCN5L2 inh: 0%

How did CC(=O)c1c(C)oc2c1cc(NS(=O)(=O)c1ccc(Cl)c(C)c1)c1ccccc12 do in these assays?
PGK inhibitor: -2%; Pin1 inhibitor: inconclusive; RGS4 inh: -3%; GCN5L2 inh: -3%

Results for CSc1ccccc1C(=O)C1CCCN(Cc2c(C)n(C)n(-c3ccccc3)c2=O)C1 (configuration not stated) ?
PGK inhibitor: -6%; Pin1 inhibitor: -5%; RGS4 inh: -1%; KCNH2 3.1 inh: -188*; KCNH2 WT inh: -150*; GCN5L2 inh: -4%

What do the screens show for `Cc1cn([C@@H]2C[C@H](N=[N+]=N)[C@H](CO)O2)c(=O)[nH]c1=O`?
GCN5L2 inh: 2%[21.4 µM]

What do the screens show for `CCOC(=O)C1(CCOc2ccccc2)CCN(C(=O)c2ccc(-n3cccn3)cc2)CC1`?
PGK inhibitor: -4%; Pin1 inhibitor: -12%; RGS4 inh: -10%; KCNH2 3.1 inh: -87*; KCNH2 WT inh: inconclusive; GCN5L2 inh: -19%

Compound activity (PubChem)
